# Source: PubChem
# A selection: hits, their analogues and other compounds. The true share with any hit is near 4.6%.
# TRHR ag – TRH receptor (human) agonism | P34981 | TRHR cells, calcium flux fluo-8, FDSS agonist mode | activation, % at 2 µM | 0.18% of 360,000 active | AID 493084; note: 0% is about no effect
#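 Fluo-8-loaded TRHR cells; 10 s baseline, compound added, kinetic Ca2+ fluorescence read 1/s, agonist mode.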
# TRHR PAM – allosterically enhances the human TRH receptor; P34981; TRHR cells, fluo-8 calcium fluorescence, EC20 TRH enhancement; enhancement, % at 2 µM; 0.66% of 360,000 active; AID 493056; in the data active = enhancement above about 30%; note: 0% is about no effect
#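 TRHR-expressing cells loaded with fluo-8 calcium dye were read kinetically (ex 480/em 530) during compound addition, then stimulated with an EC20 of TRH (10 nM final). Enhancement of the Gq-mediated intracellular calcium response was scored.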
# D1 agonist – human D1 receptor agonism | AID 504660 | P21728 | HEK293 T-REx D1 cells, calcium flux, agonist mode | 1% of 360,000 active | activation, % at 2 µM; note: 0% is about no effect
# Target sequence (P21728 whole entry, looked up): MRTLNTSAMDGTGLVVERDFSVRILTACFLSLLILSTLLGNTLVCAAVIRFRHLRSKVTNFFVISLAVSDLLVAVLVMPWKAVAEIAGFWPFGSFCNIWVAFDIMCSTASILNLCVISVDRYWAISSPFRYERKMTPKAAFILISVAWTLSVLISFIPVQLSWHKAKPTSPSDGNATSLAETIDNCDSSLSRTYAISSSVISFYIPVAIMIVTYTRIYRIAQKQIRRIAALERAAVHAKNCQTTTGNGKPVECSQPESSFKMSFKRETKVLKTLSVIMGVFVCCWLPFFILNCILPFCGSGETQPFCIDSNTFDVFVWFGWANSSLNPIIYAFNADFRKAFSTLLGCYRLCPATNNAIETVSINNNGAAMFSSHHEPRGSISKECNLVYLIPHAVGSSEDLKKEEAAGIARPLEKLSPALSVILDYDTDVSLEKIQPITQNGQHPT
#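 Inducible HEK293 T-REx D1 cells, force-coupled to calcium signalling, were plated at 4000 cells/well with tetracycline and held overnight at 30 C. After no-wash calcium dye loading, compound-evoked calcium rise over 180 s flagged agonists.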
# D1 PAM – human D1 dopamine receptor positive modulation; 0.036% of 360,000 active; potentiation, % at 10 µM; HEK293 TREx D1 cells, calcium flux, dopamine EC20 potentiation; P21728; in the data active = potentiation above about 30%; note: 0% is about no effect
# D1 antag – antagonists of human D1 dopamine receptor | P21728 | HEK293 TREx D1 cells, calcium flux, dopamine EC80; hits give low values | activity change, negative = inhibition, % at 10 µM | 3.2% of 360,000 active | AID 504652; in the data active = activity change below about -30%; note: % is set by controls: 0 for no effect and ±100 for the full control effect
#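 Cells carrying a force-coupled, tetracycline-inducible human D1 receptor report calcium flux. Each well gets a 10 s baseline, compound with 180 s monitoring, then an EC80 dopamine stimulus with a second 180 s kinetic read.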
# Starred values were filed as active, the others as inactive; . = no result shown; ! = not confirmed by another sample. Cut-off read from the data, not from the text of the source, unless noted: active = activation above about 30%; inactive = the rest.
SMILES,TRHR ag,TRHR PAM,D1 agonist,D1 PAM,D1 antag
COc1ccc(C2(c3ccc(OC)cc3)NC(=O)N(CC(=O)Nc3ccccc3C(F)(F)F)C2=O)cc1,1,-13,2,-9,7
CCC(CC)CN1C(Nc2ccccc2)=NC[C@@H]1CC(C)C,1,-2,7,-7,6
O=C(NC1CCCc2c1cnn2-c1ccc(F)cc1F)c1ccccn1 (stereo unspecified),0,1,3,-3,3
CCN1C(=NCCc2c[nH]c3ccccc23)N[C@@H](c2ccccc2)C(C(=O)OC)=C1C,3,2,49*!,-4,-9
COc1cc(C(C)=O)ccc1OCC(O)CN1CCN(c2ccc(C)cc2C)CC1 (stereo unspecified),0,4,3,-1,-39*
C=CCN(C)CC/C=C1\c2ccccc2CSc2ccccc21,2,-7,0,-9,-7
N#Cc1ccccc1NC(=O)C(=O)NCC1CCCN1S(=O)(=O)c1cccs1 (stereo unspecified),0,2,0,-2,1
c1cncc(-c2nc(NCCCn3ccnc3)c3ccccc3n2)c1,0,-6,0,1,-38*
COc1ccc(-n2cccc2/C=C2\C(=N)N3N=C(c4ccco4)SC3=NC2=O)cc1,0,5,2,-3,8
CC(C)c1cc(N2CCN(C(=O)c3ccco3)CC2)n2c(nc3ccccc32)c1C#N,0,-3,0,-3,-33*
Cc1c(C#N)c(N)nc2c3c(sc12)NC(=O)CC3c1ccccc1 (stereo unspecified),-2,36*,1,-4,16
O=C(CSc1nnc(Cn2c(=O)sc3ccccc32)n1-c1ccccc1)N1CCOCC1,-1,5,7,-3,-6
COc1ccc(C2=NS(=O)(=O)N(C)C(C(=O)Nc3ccc(OC)c(OC)c3)=C2)cc1,0,1,2,-12,-34*
CC(O)c1cccc(NC(=O)CCCc2ccccc2)c1 (stereo unspecified),3,-3,1,1,3
O=C(NCCc1ccccc1)c1ccc(Cl)c([N+](=O)[O-])c1,1,-3,2,-2,-36*
Cc1nc2sccn2c(=O)c1S(=O)(=O)NCC1CCN(Cc2ccccc2Cl)CC1,1,-1,5,9,-66*
Cc1ccc(NS(=O)(=O)c2cc(NC(=O)c3cc(=O)[nH]c(=O)[nH]3)ccc2Cl)c(C)c1,1,-2,6,-9,2
O=C(c1ccc(F)cc1)N1CCCC(c2nc(-c3ccncc3)no2)C1 (stereo unspecified),0,-4,12,-2,14
O=C(NCCN1CCCCC1)Nc1ccc(Br)cc1,1,4,7,-1,-60*
Cc1nn(C)c(NC(=O)c2ccc([N+](=O)[O-])cc2)c1Cl,0,19,2,1,-24
COc1ccccc1OCCNC1CCCC1,0,5,2,-8,-6
Cc1ccc(-n2ncc3c(Nc4cccc(C)c4C)ncnc32)cc1,0,-6,-2,-3,-32*
COc1cccc(CNC(C)(C)CO)c1OCc1ccc(Cl)cc1,2,-4,15,.,-5
Cc1ccc(Cl)cc1-n1ncc2c(N3CCN(Cc4ccccc4)CC3)ncnc21,-1,-5,-2,-2,-45*
CC(C)c1ccc2nc3sc(C(=O)N4CCc5ccccc5C4)c(N)c3cc2c1,8,-2,31*,0,1
Cc1ccc(Cl)cc1NC(=S)N/N=C/c1cccc2ccccc12,0,9,6,15,38
CC(C)c1ccccc1NC(=O)CSc1nnc(COc2ccccc2Cl)o1,-1,0,38*,-1,-9
CCn1ccc2cc(S(=O)(=O)N3CCCN(C(=O)Nc4cccc(Cl)c4)CC3)ccc21,0,-2,3,1,-2
COc1ccc(C(=O)NCC(C)CN(C)C)cc1 (stereo unspecified),1,9,1,-2,2
Cc1ccc(S(=O)(=O)N2CCN(C(=O)C3CCCO3)CC2)cc1 (stereo unspecified),0,8,1,4,12
